High-throughput results deposited in PubChem BioAssay by National Center for Advancing Translational Sciences (NCATS).
The entries come from a sample that favours hits as a whole.
Shiga inhibitor: blocks Shiga toxin action in Vero cells; Vero cells, Shiga toxin protein synthesis inhibition reporter; inhibition, % at 38.7 µM; 290,000 compounds, 9.2% hits; in the data active means inhibition mostly above about 28%, no sharp cut-off; inactive means mostly below about 43%
CHX counter: affects cycloheximide protein synthesis inhibition readout, counter-screen; cell reporter, cycloheximide protein synthesis inhibition counterscreen; max response, %; 300,000 compounds, 12% hits; AID 2314; in the data active means max response mostly above about 13%, no sharp cut-off; inactive means mostly below about 14%; further: read at 38.3 µM for the half of the compounds with a filed dose
Vaccinia Venus: vaccinia inhibition (Venus reporter); Vaccinia virus Venus reporter expression, fluorescence; Potency, µM (top dose mostly 36.5 µM), most hits filed as inhibitors; 330,000 compounds, 0.46% hits; calls by dose curve; tested in A549 cells; further: nearly all actives have a fitted effect of over 30% in size
Lassa entry inh: Lassa virus entry inhibition; Potency, µM (series often up to 37.9 µM), hits mostly inhibitors; Lassa virus pseudotype entry inhibition, cell reporter; 300,000 compounds, 1.2% hits; calls by dose curve; tested in HEK293 cells; further: nearly all actives have a fitted effect of over 50% in size
VACV mCherry inh: vaccinia inhibition (mCherry reporter); Vaccinia virus mCherry reporter infection, fluorescence; 310,000 compounds, 0.63% hits; AID 720579; Potency, µM (doses to about 36.5 µM), most hits filed as inhibitors; calls by dose curve; tested in A549 cells; further: nearly all actives have a fitted effect of over 35% in size
Marburg entry inh: inhibitors of Marburg virus binding or cell entry; Marburg virus pseudotyped entry inhibition, cell reporter; Potency, µM (top dose mostly 37.8 µM), most hits filed as inhibitors; 300,000 compounds, 1.8% hits; AID 540276; calls by dose curve; tested in HEK293 cells
Numbers stand for hits; 0 = inactive; ? = inconclusive; - = no result given; [ ] = dose if it differs, or a comment.

SMILES | Shiga inhibitor | CHX counter | Vaccinia Venus | Lassa entry inh | VACV mCherry inh | Marburg entry inh
Cc1ccc2ccccc2c1C(O)c1ncc(-c2cccc(C(F)(F)F)c2)[nH]1 (configuration not stated) | - | - | 0 | - | ? | -
COc1ccccc1NS(=O)(=O)c1cccc(NC(=O)c2cc3ccccc3oc2=O)c1 | 87 | 60 | 0 | 0 | 0 | 0
CC1CCc2sc(C(=O)Nc3ccc(C(N)=O)cc3)cc2C1 (configuration not stated) | 0 | 32 | 0 | 0 | 0 | 0
Cc1cccc(-c2cc(C(=O)Nc3ccc4c(c3)OCCO4)c3ccccc3n2)c1 | 96.2 | 31.6 | 0 | 0 | - | 0
Cc1ccc(C)c(CSc2nc3ncccc3[nH]2)c1 | - | - | 0 | 0 | 0 | -
COc1ccc(N2CCN(C(=O)C3(S(=O)(=O)c4ccc(C)cc4)CC3)CC2)cc1 | 0 | 0 | 0 | 0 | ? | 0
Cc1cc(Cl)ccc1OCC(=O)Nc1cccnc1 | 61 | 38 | 0 | 0 | 0 | ?
Cc1cc(C)c(S(=O)(=O)NCCc2sc(-c3cccnc3)nc2C)c(C)c1 | - | - | 0 | 0 | 0 | -
Cn1cnc(S(=O)(=O)N2CCCC(C(=O)NCc3ccccc3)C2)c1 (configuration not stated) | - | - | 0 | 0 | 0 | -
COc1ccc(NC(=O)Nc2cccnc2)cc1 | 44 | 23 | 0 | 0 | 0 | 0
Cc1ccc(-c2nnc(NC(=O)c3ccco3)s2)cc1 | 96 | 28 | 0 | ? | 0 | 0
NC(=O)COc1ccc2cc(-c3ccccc3)c(=O)oc2c1 | 62 | 32 | - | - | - | -
CCOC(=O)C1CCCCN1C(=O)c1ccc(-n2cc(NC(=O)c3cccnc3)cn2)cc1 (configuration not stated) | - | - | 0 | - | 0 | -
COc1ccc(Nc2ccc3c(c2)=NC2(CCCCC2)[N+]=3[O-])cc1 | 58.9 | 26.1 | ? | ? | ? | ?
O=C(CSc1nccn1Cc1ccco1)Nc1cc(C(F)(F)F)ccc1Cl | - | - | 0 | 0 | 0 | -
NC(=O)c1oc2ccccc2c1NC(=O)c1ccc(F)cc1 | 0 | 0 | 0 | - | 0 | -
O=C(NC1CC(=O)N(c2ccccc2)C1)c1ccc(S(=O)(=O)N2CCOCC2)cc1 (configuration not stated) | - | - | 0[7.34 µM] | 0 | 0[7.34 µM] | -
CCC1CN(Cc2cn[nH]c2-c2ccccc2)Cc2cc(OC)ccc2O1 (configuration not stated) | - | - | 0 | - | 0 | -
COc1ccccc1N1CCN(c2nc3ccccc3n3cnnc23)CC1 | - | - | 0 | - | 0 | 0
CN(C(=O)Oc1ccc(F)cc1)c1ccccc1 | 0 | 0 | 0 | 0 | 0 | ?
CNC(=O)c1c(I)c(C(=O)NCC(=O)Nc2c(I)c(C(=O)O)c(I)c(C(=O)NCCO)c2I)c(I)c(N(C)C(C)=O)c1I | - | - | 0 | - | 0 | -
C/C(=N\NC(=O)c1cc(-c2ccc(C)s2)nc2ccccc12)c1cccnc1 | 0 | 22.5 | 0 | 0 | ? | 0
Cc1ccc(OCC(=O)Nc2nonc2-c2ccc(Br)cc2)cc1C | - | - | 0 | 0 | 0 | 0
CC(C)Oc1ccc(OCCCN2CCCCCC2)cc1 | 0 | 0 | 0 | 0 | 0 | ?
COc1ccc(C2CC(c3cccs3)=NN2C(=O)CCl)cc1OC (configuration not stated) | 42 | 29 | 0 | ? | ? | ?
SMILES | Shiga inhibitor | CHX counter | Vaccinia Venus | Lassa entry inh | VACV mCherry inh | Marburg entry inh
COc1ccc(CN2CCOc3c(cc(-c4cccc(OC)n4)cc3OC)C2)c(O)c1 | - | - | 0 | - | 0 | -
O=C1N(c2ccccc2)CCN1c1ccccc1 | - | 38 | - | - | - | -
OC[C@H]1OC(Nc2ccc(N=Nc3ccccc3)cc2)[C@@H](O)[C@@H](O)[C@@H]1O (some centres not stated) | 112 | 37 | - | - | - | -
Cc1ccc(-c2cc(C(=O)N/N=C/c3c[nH]c4ccccc34)[nH]n2)cc1 | 51 | 47 | 0 | ? | ? | ?
CCCn1c2ccccc2c2cnn(CC(=O)NC(CCSC)C(=O)OC)c(=O)c21 (configuration not stated) | - | - | 0 | 0 | 0 | -
CNS(=O)(=O)c1cc(NC(=O)c2cccc3cccnc23)ccc1C | 0 | 0 | 0 | ? | ? | 0
O=C(/C=C1\NC2(CCCC2)Cc2ccccc21)C(=O)N/N=C/c1ccccc1O | 0 | 23 | ? | 15µM | 13µM | 11µM
O=C(CSc1ccc(F)cc1)Nc1ccc(N2CCOCC2)c(Cl)c1 | 0 | 0 | 0 | ? | 0 | 0
COc1ccc(OCC(=O)Nc2ccccc2OC(F)F)cc1 | 0 | 9.6 | 0 | 0 | - | 0
Cc1cccc(-c2nc3ccccc3c(=O)[nH]2)c1 | 73 | 23 | - | - | - | -
C/C(CC(=O)Nc1ccccn1)=N\NC(=O)c1cccc(C)c1 | 39.6 | 21.2 | 0 | 0 | 0 | 0
Cc1nc2ccc(NC(=O)CCS(=O)(=O)c3ccccc3)cc2s1 | 94 | 47 | - | 0 | - | ?
